# Measurements: ChEMBL document CHEMBL2218924, “A broad activity screen in support of a chemogenomic map for kinase signalling research and drug discovery” (Biochem J, 2013)
# Tests used:
# [1] = biological target: Serine/threonine-protein kinase MRCK beta (Homo sapiens) (UniProt Q9Y5S2); conditions: at 1 µM
# [2] = biological target: Serine/threonine-protein kinase MRCK beta (Homo sapiens) (UniProt Q9Y5S2); conditions: at 10 µM
# [3] = biological target: Ribosomal protein S6 kinase alpha-5 (Homo sapiens) (UniProt O75582); conditions: at 1 µM
# Ribosomal protein S6 kinase alpha-5 (Homo sapiens), sequence (O75582 whole entry, looked up): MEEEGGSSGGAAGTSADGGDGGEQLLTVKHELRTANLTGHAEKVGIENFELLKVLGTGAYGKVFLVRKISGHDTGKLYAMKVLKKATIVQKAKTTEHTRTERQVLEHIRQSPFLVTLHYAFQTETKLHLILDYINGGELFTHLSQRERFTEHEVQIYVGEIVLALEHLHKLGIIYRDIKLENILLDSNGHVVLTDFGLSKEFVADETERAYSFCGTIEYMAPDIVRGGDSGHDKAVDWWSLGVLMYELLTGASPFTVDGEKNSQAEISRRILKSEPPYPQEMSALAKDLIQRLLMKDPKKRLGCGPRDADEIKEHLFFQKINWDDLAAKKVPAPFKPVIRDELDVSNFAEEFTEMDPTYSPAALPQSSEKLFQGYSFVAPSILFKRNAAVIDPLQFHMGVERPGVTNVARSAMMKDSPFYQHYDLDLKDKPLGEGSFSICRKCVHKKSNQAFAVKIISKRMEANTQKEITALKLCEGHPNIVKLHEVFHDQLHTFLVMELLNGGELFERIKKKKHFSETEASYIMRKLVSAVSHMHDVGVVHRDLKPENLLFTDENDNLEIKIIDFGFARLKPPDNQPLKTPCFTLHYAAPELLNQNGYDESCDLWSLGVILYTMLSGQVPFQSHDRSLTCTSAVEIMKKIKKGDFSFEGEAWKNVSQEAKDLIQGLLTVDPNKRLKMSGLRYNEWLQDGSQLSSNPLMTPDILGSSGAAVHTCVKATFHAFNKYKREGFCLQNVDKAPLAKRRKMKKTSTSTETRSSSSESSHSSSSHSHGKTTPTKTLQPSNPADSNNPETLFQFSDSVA
# [4] = biological target: Ribosomal protein S6 kinase alpha-5 (Homo sapiens) (UniProt O75582); conditions: at 10 µM
# [5] = biological target: Ribosomal protein S6 kinase alpha-4 (Homo sapiens) (UniProt O75676); conditions: at 1 µM
# Ribosomal protein S6 kinase alpha-4 (Homo sapiens), sequence (O75676 whole entry, looked up): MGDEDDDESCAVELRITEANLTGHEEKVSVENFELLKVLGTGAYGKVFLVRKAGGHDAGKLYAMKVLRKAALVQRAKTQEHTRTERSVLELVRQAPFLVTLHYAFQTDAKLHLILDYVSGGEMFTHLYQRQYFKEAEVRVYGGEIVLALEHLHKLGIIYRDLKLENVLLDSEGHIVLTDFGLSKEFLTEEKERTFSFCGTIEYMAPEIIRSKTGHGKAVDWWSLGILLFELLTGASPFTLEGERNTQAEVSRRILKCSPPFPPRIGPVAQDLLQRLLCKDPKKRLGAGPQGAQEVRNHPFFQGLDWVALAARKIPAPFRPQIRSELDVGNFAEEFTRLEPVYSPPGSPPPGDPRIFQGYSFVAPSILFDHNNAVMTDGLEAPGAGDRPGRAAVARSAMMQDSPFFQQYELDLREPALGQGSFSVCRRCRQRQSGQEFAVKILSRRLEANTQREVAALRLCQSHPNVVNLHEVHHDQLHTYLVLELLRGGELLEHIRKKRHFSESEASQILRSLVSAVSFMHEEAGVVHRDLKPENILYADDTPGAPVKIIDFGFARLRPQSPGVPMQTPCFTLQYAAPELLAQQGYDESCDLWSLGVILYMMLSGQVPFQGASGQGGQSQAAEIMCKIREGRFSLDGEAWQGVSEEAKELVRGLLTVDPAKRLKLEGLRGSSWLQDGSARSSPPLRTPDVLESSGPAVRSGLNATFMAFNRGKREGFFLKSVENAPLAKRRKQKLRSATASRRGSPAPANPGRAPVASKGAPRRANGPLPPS
# [6] = biological target: Ribosomal protein S6 kinase alpha-4 (Homo sapiens) (UniProt O75676); conditions: at 10 µM
# [7] = biological target: SRSF protein kinase 3 (Homo sapiens) (UniProt Q9UPE1); conditions: at 1 µM
# SRSF protein kinase 3 (Homo sapiens), sequence (Q9UPE1 whole entry): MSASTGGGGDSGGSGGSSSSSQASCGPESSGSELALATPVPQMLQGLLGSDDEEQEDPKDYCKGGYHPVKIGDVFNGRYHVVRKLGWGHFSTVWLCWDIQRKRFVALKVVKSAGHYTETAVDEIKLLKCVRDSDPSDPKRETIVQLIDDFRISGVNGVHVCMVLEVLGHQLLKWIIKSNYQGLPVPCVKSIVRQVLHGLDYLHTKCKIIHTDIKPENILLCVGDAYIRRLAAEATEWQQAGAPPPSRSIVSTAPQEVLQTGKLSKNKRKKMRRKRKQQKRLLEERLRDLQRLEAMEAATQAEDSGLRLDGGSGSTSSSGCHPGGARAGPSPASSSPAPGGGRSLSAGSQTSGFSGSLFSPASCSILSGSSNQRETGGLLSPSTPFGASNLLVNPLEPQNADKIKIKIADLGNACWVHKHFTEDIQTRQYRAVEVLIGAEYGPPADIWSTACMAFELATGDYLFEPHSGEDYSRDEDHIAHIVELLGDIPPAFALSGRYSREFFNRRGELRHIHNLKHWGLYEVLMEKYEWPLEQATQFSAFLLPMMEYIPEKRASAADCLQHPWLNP
# [8] = biological target: SRSF protein kinase 3 (Homo sapiens) (UniProt Q9UPE1); conditions: at 10 µM
# [9] = biological target: T1, Serine/threonine-protein kinase 4 (Homo sapiens) (UniProt Q13043); conditions: at 1 µM
# T1 sequence (whole entry): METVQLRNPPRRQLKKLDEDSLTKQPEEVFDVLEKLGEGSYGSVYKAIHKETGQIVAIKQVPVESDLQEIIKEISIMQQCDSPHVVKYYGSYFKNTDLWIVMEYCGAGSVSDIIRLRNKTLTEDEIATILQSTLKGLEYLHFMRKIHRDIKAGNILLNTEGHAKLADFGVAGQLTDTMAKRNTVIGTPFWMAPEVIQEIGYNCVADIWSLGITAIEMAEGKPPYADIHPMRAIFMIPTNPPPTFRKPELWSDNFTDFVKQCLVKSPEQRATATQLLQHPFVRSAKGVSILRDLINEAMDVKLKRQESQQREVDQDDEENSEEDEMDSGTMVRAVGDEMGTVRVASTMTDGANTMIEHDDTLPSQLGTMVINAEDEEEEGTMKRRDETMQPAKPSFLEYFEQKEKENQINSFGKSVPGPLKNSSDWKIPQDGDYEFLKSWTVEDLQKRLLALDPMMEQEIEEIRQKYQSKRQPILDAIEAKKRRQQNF
# [10] = biological target: T1, Serine/threonine-protein kinase 4 (Homo sapiens); conditions: at 10 µM
# Serine/threonine-protein kinase MRCK beta (Homo sapiens), sequence (Q9Y5S2 whole entry): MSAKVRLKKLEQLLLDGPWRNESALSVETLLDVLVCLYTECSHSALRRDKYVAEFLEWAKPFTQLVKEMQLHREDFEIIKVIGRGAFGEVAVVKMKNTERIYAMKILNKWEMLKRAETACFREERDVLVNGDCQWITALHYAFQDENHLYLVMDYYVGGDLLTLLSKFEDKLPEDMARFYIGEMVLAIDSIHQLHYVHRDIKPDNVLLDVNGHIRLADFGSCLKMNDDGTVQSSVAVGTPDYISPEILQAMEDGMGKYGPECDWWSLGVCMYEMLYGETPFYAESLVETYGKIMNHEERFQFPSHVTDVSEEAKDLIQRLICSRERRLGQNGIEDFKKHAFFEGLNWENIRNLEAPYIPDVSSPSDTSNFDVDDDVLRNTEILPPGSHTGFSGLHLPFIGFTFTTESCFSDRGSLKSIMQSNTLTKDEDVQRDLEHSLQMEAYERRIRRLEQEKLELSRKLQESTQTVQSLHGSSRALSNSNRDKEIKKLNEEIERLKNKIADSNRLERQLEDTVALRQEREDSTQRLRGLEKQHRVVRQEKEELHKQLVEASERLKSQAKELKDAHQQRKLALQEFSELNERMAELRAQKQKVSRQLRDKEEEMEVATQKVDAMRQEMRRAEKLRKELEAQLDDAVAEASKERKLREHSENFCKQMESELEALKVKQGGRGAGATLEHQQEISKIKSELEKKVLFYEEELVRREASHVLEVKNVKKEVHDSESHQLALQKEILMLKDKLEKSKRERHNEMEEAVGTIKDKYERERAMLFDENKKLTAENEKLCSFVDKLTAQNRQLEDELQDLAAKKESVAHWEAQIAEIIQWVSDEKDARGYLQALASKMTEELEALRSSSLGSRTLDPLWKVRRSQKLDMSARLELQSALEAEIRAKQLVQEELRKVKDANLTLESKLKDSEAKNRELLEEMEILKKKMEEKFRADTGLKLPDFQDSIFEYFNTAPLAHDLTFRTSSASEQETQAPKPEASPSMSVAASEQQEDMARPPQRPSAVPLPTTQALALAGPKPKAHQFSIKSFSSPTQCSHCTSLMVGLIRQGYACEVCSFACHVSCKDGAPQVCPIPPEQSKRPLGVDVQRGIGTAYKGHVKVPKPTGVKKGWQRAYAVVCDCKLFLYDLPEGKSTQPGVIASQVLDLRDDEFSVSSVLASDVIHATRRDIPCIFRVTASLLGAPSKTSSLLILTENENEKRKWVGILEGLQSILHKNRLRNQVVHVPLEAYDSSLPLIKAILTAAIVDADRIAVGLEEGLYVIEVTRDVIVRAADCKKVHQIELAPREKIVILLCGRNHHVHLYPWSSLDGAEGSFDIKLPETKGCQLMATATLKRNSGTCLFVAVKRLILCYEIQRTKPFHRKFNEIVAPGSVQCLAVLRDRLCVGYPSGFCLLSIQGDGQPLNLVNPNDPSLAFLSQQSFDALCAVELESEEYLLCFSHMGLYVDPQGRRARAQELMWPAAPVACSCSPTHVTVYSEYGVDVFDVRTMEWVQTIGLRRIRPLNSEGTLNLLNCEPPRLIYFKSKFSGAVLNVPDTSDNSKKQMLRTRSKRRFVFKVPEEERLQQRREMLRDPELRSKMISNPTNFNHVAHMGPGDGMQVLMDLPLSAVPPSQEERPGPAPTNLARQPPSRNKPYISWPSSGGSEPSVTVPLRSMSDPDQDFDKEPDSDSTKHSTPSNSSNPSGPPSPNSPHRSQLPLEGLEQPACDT
Structure (SMILES),residual activity [1],residual activity [2],residual activity [3],residual activity [4],residual activity [5],residual activity [6],residual activity [7],residual activity [8],residual activity [9],residual activity [10]
O=C(Nc1cccc(Nc2nccc(Nc3cccc(C(F)(F)F)c3)n2)c1)C1CC1,103%,88%,114%,89%,89%,89%,105%,89%,110%,92%
O=C1c2ccccc2-[n+]2ccc3c([nH]c4ccccc43)c21,90%,85%,104%,110%,97%,90%,106%,99%,108%,94%
Cn1cnc2cc3c(Nc4cccc(Br)c4)ncnc3cc21,88%,92%,107%,95%,102%,102%,101%,81%,97%,101%
O=C1NC(=O)/C(=C/c2ccc3c(c2)OC(F)(F)O3)S1,106%,85%,133%,112%,105%,97%,100%,74%,100%,107%
CC(=O)c1ccc(N2CCOCC2)cc1O,100%,83%,133%,108%,92%,,,88%,85%,96%
COc1cc2ncnc(Nc3ccc(O)c(Br)c3)c2cc1OC,91%,71%,117%,108%,83%,72%,95%,90%,81%,55%
O=C1Nc2cc(Br)ccc2/C1=C1/Nc2ccccc2/C1=N\O,83%,87%,72%,78%,60%,55%,93%,102%,8%,-1%
COc1ccc(C(=O)Nc2sc3c(c2C(N)=O)CCCC3)cc1OC,89%,74%,123%,88%,91%,99%,104%,93%,92%,95%
O=C1NC(=O)/C(=C\c2ccc3nccnc3c2)S1,93%,53%,123%,90%,89%,68%,94%,69%,94%,101%
Cc1nc(-c2ccccc2)c(-c2ccncc2)o1,105%,96%,99%,94%,103%,77%,112%,99%,,110%
O=c1cc(-c2cccc3c2Sc2ccccc2S3)oc(N2CCOCC2)c1,93%,93%,104%,116%,95%,90%,103%,94%,99%,109%
Cc1cccc(-c2[nH]c(C(C)(C)C)nc2-c2ccc3c(c2)OCO3)n1,83%,86%,135%,,97%,104%,,,102%,105%
NC(=O)c1ccc2[nH]c(-c3ccc(Oc4ccc(Cl)cc4)cc3)nc2c1,94%,106%,115%,139%,94%,102%,98%,72%,97%,87%
CN(C)CCCn1cc(C2=C(c3c[nH]c4ccccc34)C(=O)NC2=O)c2ccccc21,,40%,24%,4%,18%,3%,113%,55%,40%,9%
Cc1cc2ncc(-c3ccccc3)nc2cc1C,92%,88%,134%,103%,92%,103%,,87%,,125%
O=C1Nc2ccccc2/C1=C1/Nc2ccccc2/C1=N\OCCC(O)CO (centres undefined),,,47%,10%,15%,2%,62%,42%,4%,-3%
Oc1c2ccccc2c2c3c(cccc13)N=N2,90%,95%,93%,69%,76%,36%,90%,82%,52%,21%
